Data taken from the supplement of paper PMC11732987, “Enantioselective OTUD7B fragment discovery through chemoproteomics screening and high-throughput optimisation” (Communications Chemistry, 2025).

Legend:
Assay in all cases: log2 ratio of Biotin-Ahx-Ub-VS probe labelling (fragment/DMSO); higher = less target engagement (more negative = stronger competition), active = hit call of the paper (q ≤ 0.05, log2 ratio ≤ -1)
Details in all cases: compound concentration: 200 uM; treatment time: 3 h
[1] = target: T1, OTUD6B (UniProt Q8N6M0)
T1 sequence (whole entry): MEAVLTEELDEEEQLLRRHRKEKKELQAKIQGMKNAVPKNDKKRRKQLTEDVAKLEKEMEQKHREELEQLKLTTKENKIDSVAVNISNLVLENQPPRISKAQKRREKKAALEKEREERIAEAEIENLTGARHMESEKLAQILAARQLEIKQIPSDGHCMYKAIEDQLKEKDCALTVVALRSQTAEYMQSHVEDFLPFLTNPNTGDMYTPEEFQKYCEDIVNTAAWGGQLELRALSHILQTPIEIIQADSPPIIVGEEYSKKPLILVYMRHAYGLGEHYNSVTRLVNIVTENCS
In short: (§1)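 The table lists average log2 ratios of fragment over vehicle, from an unpaired t-test on global-median-normalised Spectronaut label-free quantities. Proteins with ≥2 unique peptides were used. Samples were HEK293T lysate (495 µg) treated in triplicate with fragment at 200 µM or vehicle for 3 h, then with Biotin-Ahx-Ub-VS (0.5 µM final) for 1 h, with labelled DUBs NeutrAvidin-enriched and run by diaPASEF LC-MS/MS.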

[2] = target: T2, OTUD7B (UniProt Q6GQQ9)
T2 sequence (whole entry): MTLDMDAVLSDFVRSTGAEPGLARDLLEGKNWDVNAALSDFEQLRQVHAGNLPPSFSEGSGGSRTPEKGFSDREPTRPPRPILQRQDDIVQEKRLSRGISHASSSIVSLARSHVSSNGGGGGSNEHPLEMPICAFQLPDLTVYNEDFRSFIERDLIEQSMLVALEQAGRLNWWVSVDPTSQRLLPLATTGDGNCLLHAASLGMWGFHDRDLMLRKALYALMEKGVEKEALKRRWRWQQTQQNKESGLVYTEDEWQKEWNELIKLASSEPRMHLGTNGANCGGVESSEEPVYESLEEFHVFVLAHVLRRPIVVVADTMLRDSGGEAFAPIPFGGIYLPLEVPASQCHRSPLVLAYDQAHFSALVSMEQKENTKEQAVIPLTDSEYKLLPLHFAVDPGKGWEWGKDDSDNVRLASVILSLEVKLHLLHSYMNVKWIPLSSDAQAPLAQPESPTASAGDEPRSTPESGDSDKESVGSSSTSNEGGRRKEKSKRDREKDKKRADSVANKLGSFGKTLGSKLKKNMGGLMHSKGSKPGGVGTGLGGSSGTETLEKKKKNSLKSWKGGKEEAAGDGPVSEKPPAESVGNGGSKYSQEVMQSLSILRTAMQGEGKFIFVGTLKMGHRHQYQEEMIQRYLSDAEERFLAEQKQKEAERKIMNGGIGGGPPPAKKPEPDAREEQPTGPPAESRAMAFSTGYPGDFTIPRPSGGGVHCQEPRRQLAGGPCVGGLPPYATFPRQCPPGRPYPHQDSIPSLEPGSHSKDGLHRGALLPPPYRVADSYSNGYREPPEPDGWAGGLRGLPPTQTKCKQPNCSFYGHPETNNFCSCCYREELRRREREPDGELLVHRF
In short: as §1

[3] = target: PRPF8 (UniProt Q6P2Q9)
In short: as §1

[4] = target: T3, PSMD7 (UniProt P51665)
T3 sequence (whole entry): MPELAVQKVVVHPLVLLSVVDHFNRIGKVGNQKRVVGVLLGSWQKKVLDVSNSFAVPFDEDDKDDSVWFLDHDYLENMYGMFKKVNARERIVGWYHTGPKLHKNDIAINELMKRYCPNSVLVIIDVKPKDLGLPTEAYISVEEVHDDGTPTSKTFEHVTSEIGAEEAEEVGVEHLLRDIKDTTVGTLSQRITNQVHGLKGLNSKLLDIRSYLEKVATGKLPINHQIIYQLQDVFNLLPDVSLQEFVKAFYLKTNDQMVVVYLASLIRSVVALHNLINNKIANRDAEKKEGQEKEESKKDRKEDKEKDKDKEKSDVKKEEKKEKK
In short: as §1

[5] = target: UCHL1 (UniProt P09936)
Sequence of UCHL1 (P09936 whole entry, looked up): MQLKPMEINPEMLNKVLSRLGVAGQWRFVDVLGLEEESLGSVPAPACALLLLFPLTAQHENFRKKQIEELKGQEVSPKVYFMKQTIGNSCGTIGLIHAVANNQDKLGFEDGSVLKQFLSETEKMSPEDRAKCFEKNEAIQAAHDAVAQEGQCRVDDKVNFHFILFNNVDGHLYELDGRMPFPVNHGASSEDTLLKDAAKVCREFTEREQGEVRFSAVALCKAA
In short: as §1

[6] = target: T4, UCHL3 (UniProt P15374)
T4 sequence (whole entry): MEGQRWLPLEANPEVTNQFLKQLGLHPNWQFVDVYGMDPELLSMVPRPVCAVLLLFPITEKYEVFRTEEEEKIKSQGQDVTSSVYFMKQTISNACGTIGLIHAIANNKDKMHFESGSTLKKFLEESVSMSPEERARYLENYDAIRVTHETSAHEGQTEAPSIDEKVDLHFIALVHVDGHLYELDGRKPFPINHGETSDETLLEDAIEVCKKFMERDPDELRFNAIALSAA
In short: as §1

[7] = target: T5, UCHL5 (UniProt Q9Y5K5)
T5 sequence (whole entry): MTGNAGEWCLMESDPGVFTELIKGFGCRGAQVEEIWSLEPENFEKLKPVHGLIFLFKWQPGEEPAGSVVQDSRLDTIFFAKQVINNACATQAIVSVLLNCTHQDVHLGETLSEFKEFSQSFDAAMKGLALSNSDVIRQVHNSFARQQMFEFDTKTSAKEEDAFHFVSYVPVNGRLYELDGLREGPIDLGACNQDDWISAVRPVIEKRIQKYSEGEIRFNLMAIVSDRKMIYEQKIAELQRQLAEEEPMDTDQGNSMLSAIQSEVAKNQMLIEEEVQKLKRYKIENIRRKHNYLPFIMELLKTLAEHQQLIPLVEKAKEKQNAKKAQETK
In short: as §1

[8] = target: USP10 (UniProt Q14694)
Sequence of USP10 (Q14694 whole entry): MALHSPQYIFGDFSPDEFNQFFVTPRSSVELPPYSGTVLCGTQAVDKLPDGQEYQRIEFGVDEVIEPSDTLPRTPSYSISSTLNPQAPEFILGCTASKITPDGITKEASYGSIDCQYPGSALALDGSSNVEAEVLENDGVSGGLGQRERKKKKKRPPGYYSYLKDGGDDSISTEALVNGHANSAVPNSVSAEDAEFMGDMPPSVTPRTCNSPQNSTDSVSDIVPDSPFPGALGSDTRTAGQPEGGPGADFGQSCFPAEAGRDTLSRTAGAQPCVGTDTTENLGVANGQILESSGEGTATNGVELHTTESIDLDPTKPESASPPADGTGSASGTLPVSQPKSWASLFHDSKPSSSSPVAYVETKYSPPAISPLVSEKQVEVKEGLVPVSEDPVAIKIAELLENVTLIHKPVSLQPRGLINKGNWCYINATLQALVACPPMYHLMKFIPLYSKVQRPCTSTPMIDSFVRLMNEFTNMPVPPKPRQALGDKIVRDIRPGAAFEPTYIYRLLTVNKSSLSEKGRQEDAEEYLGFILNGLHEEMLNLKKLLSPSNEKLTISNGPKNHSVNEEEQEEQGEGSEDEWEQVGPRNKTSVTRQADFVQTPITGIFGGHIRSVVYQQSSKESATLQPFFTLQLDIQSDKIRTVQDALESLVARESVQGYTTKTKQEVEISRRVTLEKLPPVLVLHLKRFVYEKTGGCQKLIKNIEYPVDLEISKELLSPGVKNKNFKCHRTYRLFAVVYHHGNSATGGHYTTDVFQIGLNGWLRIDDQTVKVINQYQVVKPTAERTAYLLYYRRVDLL
In short: as §1

[9] = target: T6, USP15 (UniProt Q9Y4E8)
T6 sequence (whole entry): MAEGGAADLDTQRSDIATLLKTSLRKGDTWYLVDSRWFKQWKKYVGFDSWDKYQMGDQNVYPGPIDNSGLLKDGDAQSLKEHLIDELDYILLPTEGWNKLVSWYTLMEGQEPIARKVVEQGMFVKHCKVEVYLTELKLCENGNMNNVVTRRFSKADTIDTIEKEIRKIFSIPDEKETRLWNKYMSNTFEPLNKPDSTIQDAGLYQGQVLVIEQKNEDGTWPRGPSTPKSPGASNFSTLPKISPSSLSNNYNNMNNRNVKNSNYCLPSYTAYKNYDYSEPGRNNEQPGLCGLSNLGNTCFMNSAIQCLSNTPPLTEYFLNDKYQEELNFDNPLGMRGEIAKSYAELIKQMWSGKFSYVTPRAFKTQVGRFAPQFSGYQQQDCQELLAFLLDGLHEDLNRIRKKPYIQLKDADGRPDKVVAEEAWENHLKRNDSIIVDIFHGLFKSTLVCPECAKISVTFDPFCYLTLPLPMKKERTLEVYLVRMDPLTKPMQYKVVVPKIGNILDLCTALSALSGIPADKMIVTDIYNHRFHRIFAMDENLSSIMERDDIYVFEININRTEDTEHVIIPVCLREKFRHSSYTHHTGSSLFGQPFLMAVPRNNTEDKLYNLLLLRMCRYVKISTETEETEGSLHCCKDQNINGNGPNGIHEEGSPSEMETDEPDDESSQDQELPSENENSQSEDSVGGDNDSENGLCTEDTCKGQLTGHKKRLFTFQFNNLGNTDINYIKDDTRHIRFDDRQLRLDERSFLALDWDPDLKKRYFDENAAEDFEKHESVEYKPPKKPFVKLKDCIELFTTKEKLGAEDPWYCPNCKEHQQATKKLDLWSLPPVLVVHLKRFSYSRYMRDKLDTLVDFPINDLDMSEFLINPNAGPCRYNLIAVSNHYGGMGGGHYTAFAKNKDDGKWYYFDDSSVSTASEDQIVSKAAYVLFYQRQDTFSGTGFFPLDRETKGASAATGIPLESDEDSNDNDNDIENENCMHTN
In short: as §1

[10] = target: USP16 (UniProt Q9Y5T5)
Sequence of USP16 (Q9Y5T5 whole entry, looked up): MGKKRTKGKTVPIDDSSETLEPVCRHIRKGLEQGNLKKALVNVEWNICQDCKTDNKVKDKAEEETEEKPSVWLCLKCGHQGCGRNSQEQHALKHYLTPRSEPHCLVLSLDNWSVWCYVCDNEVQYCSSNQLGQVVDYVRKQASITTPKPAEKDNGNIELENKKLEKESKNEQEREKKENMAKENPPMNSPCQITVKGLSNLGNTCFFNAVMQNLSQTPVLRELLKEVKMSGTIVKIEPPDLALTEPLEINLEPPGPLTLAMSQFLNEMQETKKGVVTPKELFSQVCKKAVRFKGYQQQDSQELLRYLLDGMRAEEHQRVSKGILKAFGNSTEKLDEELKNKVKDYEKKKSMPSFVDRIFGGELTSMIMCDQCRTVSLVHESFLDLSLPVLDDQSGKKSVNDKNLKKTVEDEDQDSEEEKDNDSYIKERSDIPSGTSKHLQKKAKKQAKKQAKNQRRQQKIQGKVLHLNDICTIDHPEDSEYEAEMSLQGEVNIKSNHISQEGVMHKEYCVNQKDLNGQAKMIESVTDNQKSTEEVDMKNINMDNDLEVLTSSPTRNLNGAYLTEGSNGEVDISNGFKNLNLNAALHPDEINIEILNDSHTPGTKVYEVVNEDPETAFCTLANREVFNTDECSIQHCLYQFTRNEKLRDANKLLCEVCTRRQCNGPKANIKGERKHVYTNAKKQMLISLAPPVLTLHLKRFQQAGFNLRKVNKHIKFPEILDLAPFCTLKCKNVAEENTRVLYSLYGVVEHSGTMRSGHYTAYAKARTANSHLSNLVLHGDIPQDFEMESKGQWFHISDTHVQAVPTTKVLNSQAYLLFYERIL
In short: as §1

Measured: log2 ratio of Biotin-Ahx-Ub-VS probe labelling

O=C(CCl)N(C1=CCCCC1)C1CC1
inactive: [1] -0.00924 | [2] -0.39 | [3] 0.215 | [4] 0.0445 | [6] 0.218 | [7] -0.186 | [8] -0.112 | [9] -0.209 | [10] -0.193
active: [5] -1.24
